FMDV Renilla: antivirals against foot and mouth disease virus replicon; Potency, µM (series often up to 57.5 µM), for the others: at the highest dose activity change, negative = inhibition, hits mostly inhibitors; 120,000 compounds, 0.32% hits; AID 1745857; FMDV replicon cells, Renilla luciferase signal; further: nearly all actives have a fitted effect of over 55% in size
FMDV FLuc: antivirals against foot and mouth disease virus. FMDV antiviral cell assay, firefly luciferase signal. Potency, µM (doses to about 57.5 µM), for inactives: top-dose activity change, negative = inhibition, usual class: inhibitors. 120,000 compounds, 0.23% hits. AID 1745856; further: nearly all actives have a fitted effect of over 60% in size
* marks the source's active call; other numbers are inactive results; u = inconclusive. In the library only some 0.4% were active in any assay of this set; here they are far more common. The call rests on the fitted dose curve. On the % scale 0 is the no-effect control and ±100 the full control effect; potency means the concentration at half of the fitted maximal effect.

SMILES | FMDV Renilla | FMDV FLuc
COc1ccc(CNC(=O)Cn2c(=O)oc3cc(S(=O)(=O)N4CCCC4)ccc32)cc1 | -7.7% | 16.5%
O=C(OCc1ccc(C(F)(F)F)cc1)c1cc2c(cc1[N+](=O)[O-])OCCO2 | -10.4% | 29.9%
Clc1cccc(Nc2nc3nonc3nc2N2CCCCC2)c1 | 6.31µM* | u
O=C(C1CCN(S(=O)(=O)c2cccs2)CC1)N1CCN(c2cccc(Cl)c2)CC1 | -0.6% | 3.0%
N#Cc1ccc(Oc2ccc(Cl)c(Oc3ccc(C#N)c(C#N)c3)c2)cc1C#N | 2.51µM* | u
CCN(Cc1cccc(F)c1)C(=O)Cn1nnn(-c2cccs2)c1=O | 2.8% | 18.1%
Cc1cccc(NC(=O)c2sc3nc4c(cc3c2N)CN(Cc2ccccc2)CC4)c1 | -5.7% | 96.9%
O=C(NC1CCCc2ccccc21)c1ccsc1 (stereo unspecified) | 21.0% | 8.6%
O=C(Nc1c(Cl)cccc1Cl)C1=C(c2ccccc2)S(=O)(=O)CCO1 | 15.8µM* | u
CC1=C/C(=N\Nc2ccccc2Cl)CC1 | 13.1% | 35.3%
CCOC(=O)c1ccc(Oc2c(C(F)(F)F)oc3cc(O)ccc3c2=O)cc1 | 25.1µM* | u
N#Cc1ccccc1CON=C1CCC2(CC1)OCCO2 | 15.8% | 193.3%
Cc1[nH]c2ccccc2c1C(=O)C(C)OC(=O)c1ccc2c(c1)NC(=O)CS2 (stereo unspecified) | u | 35.5µM*
Cc1c(C)c2ccc(OCC(=O)C(C)(C)C)c(C)c2oc1=O | 29.7% | 116.7%
CC(Oc1c(F)c(F)c(F)c(F)c1F)C(=O)c1c[nH]c2ccccc12 (stereo unspecified) | 22.0% | 40.2%
CCn1nccc1-c1cc(C(=O)O)c2cccc(C)c2n1 | -13.1% | 6.1%
CC(=O)c1ccc(NC(=O)c2cccc(NC(=O)N3CCSc4ncccc43)c2)cc1 | -8.7% | 3.16µM*
CNC(=O)c1ccccc1OCc1coc(-c2cccc(F)c2)n1 | 25.1µM* | u
Cc1ccc(Nc2nc3nonc3nc2Nc2cccc(C(F)(F)F)c2)cc1Cl | 2.24µM* | u
C=CCNc1nc2c(c(=O)n(C)c(=O)n2C)n1CC | -8.3% | -7.1%
CC(C)c1ccc(NC(=O)c2ccc3c(c2)CCCN3S(C)(=O)=O)cc1 | 8.91µM* | u
CCC1CN(C(=O)N2CCC(C(=O)Nc3cc(C)ccc3C)CC2)c2ccccc2O1 (stereo unspecified) | 18.7% | -0.1%
C=CCNc1nc2c(c(=O)n(C)c(=O)n2C)n1Cc1ccc(Cl)cc1 | 12.6µM* | 14.1µM*
Cc1ccccc1OCC(=O)Nc1ccc2nc(SCCOc3ccccc3)sc2c1 | -1.4% | -11.1%
Cc1ccc(OCC(=O)NCc2nncn2C)c(C)c1 | -0.9% | 25.8%
SMILES | FMDV Renilla | FMDV FLuc
Cc1ccc(-c2noc(CN(C)C(=O)COc3ccccc3)n2)cc1 | 23.0% | 0.0%
CCOC(=O)COc1ccc2c(=O)c(Oc3ccc(C(=O)OC)cc3)c(C(F)(F)F)oc2c1 | -2.8% | 3.7%
O=C(Nc1nc(-c2ccc(Br)s2)cs1)C1CC1 | 11.0% | 0.0%
CCOC(=O)Cn1nc(C)c(NC(=O)COc2ccc(Cl)cc2C)c1C | 10µM* | u
CCc1c(C)nc2nncn2c1NCc1ccc(Cl)cc1 | u | -39.8%
CCc1ccccc1NC(=O)c1cnn2c1NC(C(=O)O)=CC2c1ccccc1OC (stereo unspecified) | -9.1% | u
CN1CCN(c2ccc(C#N)cn2)CC1 | 15.2% | 0.1%
COc1ccccc1OCCn1cc(C(C)=O)c2ccccc21 | 15.8µM* | u
CC(Oc1ccc(F)cc1)C(=O)Nc1nc(-c2ccc(F)cc2)ns1 (stereo unspecified) | 22.4µM* | 22.4µM*
CCOC(=O)N1CCN(c2ncc3c(n2)CC(c2ccc(OC)c(OC)c2)CC3=O)CC1 (stereo unspecified) | -5.0% | -2.5%
CCCSc1ccccc1C(=O)NC(C)(C)C | 17.6% | 0.0%
Cc1ccc(CNc2c(C)c(C)nc3nncn23)cc1 | 2µM* | 2.24µM*
O=C(Nc1cccc(Cl)c1)c1nc2ccccc2nc1N1CCCC1 | 3.2% | -3.8%
CCCCOC(=O)c1cccc(NC(=O)c2cc3ccccc3o2)c1 | -12.9% | 8.91µM*
Cc1cc(C(=O)Cn2cnc3c2c(=O)n(C)c(=O)n3C)c(C)n1C | 41.8% | 0.0%
Cc1nnsc1C(=O)Nc1ccc(S(=O)(=O)N2CCCCC2)cc1 | -2.9% | -8.9%
CCNC(=O)NC(=O)C(C)Oc1ccc(C(=O)c2ccc(Cl)cc2)cc1 (stereo unspecified) | u | 12.6µM*
CCc1ccc(C(NC(=O)Cn2nc(C)c3ccccc3c2=O)C(C)C)cc1 (stereo unspecified) | -4.9% | 1.5%
CC(C)(C)c1cc(C(C)(C)C)c2oc(=O)c(-c3nc4ccccc4[nH]3)cc2c1 | -11.3% | -17.7%
CC(=O)c1c(C)[nH]c(C(=O)C(C)Sc2ccccc2Br)c1C (stereo unspecified) | 0.0% | 25.1µM*
